Our source for the outcome and AC50 values is PubChem BioAssay (EPA / NIEHS).

Results filed as inconclusive are left out. The source made the active and inactive calls. How the source made its calls, unless noted: active means hit-call score of the fitted dose curve at least 0.9, where 1 is the maximum; inactive means score below 0.9.

Read-out in test [1]: Monokine induced gamma interferon (MIG), CXCL9 (gene 4283)
Briefly: BSK_3C_MIG: BioMAP Diversity Plus: 3C Assay for Monokine induced gamma interferon (MIG) Biomarker Activity (AID 2283021).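 On AC50: MIG protein level measured by immunoassay in the treated endothelial cultures.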 The settings on record: primary human endothelial cells (HUVEC); actives raise or lower the signal. The method, boiled down: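 Primary human umbilical vein endothelial cells in the 3C system were exposed to chemical for 24 h, after which MIG was quantified by ELISA. Activity was fitted bidirectionally against DMSO as negative control and baseline.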

Test [2] addresses human Vitamin D Receptor (VDR), VDR (gene 7421) (UniProt P11473). Briefly: ATG_VDR_TRANS: Attagene TRANS-FACTORIAL HepG2 Assay for human Vitamin D Receptor (VDR) (AID 2283022; active means hit-call score of the fitted dose curve at least 0.9, where 1 is the maximum). The method, boiled down:
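HepG2 cells were transiently transfected with GAL4-UAS reporter units and a chimeric VDR-Gal4 construct, then dosed for 24 hours. Reporter mRNA was quantified by RT-PCR, fluorescent labeling, HpaI digestion and capillary electrophoresis; gain of signal analysed vs DMSO.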

Test [3] can be described thus: BSK_3C_SRB: Viability Assessment in the BioMAP Diversity Plus: 3C Assay (AID 2283023).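 Further: fitted both ways against DMSO so a hit may be signal rise or drop.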 The conditions noted are these: primary human endothelial cells (HUVEC). The method, boiled down: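 Human umbilical vein endothelial cells in the 3C system, treated 24 h. Total protein measured by 0.1% sulforhodamine B staining after 10% TCA fixation, read at 560 nm; bidirectional fit versus DMSO.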

Read-out in test [4]: Matrix Metallopeptidase 1 (MMP1), MMP1 (gene 4312)
The test can be described thus: BSK_BE3C_MMP1: BioMAP Diversity Plus: BE3C Assay for Matrix Metallopeptidase 1 (MMP1) Biomarker Activity (AID 2283024). The settings on record: primary human bronchial epithelial cells; actives raise or lower the signal. Summed up: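 Primary human bronchial epithelial cells were dosed with test chemicals, and MMP1 levels were measured by ELISA 24 h later. Data were fitted bidirectionally against DMSO as the negative control and activity baseline.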

A short description of test [5]: BSK_3C_Vis: BioMAP Diversity Plus: 3C Assay for Morphology Visualization (AID 2283025).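 Further: fitted both ways so gain or loss versus DMSO counts.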 The conditions noted are these: primary human endothelial cells (HUVEC). The method, boiled down:
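Human umbilical vein endothelial cells in the 3C system were imaged by light microscopy 24 h after chemical dosing to record cell morphology. Activity was fitted bidirectionally against DMSO as negative control and baseline; the endpoint serves as a background control.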

Read-out in test [6]: Pselectin, SELP (gene 6403)
The test can be described thus: BSK_4H_Pselectin: BioMAP Diversity Plus: 4H Assay for Pselectin Biomarker Activity (AID 2283026). The conditions noted are these: primary human endothelial cells (HUVEC); actives raise or lower the signal. Summed up: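 Primary human umbilical vein endothelial cells were exposed to test chemical for 24 h, then cell-surface P-selectin was quantified by ELISA. Activity was fitted bidirectionally against DMSO as negative control and baseline.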

Test [7] in a line: BSK_4H_SRB: Viability Assessment in the BioMAP Diversity Plus: 4H Assay (AID 2283027).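 Further: cells exposed to compound for 24 h before staining.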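 On AC50: curves fitted both ways versus DMSO so AC50 may be loss or gain.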 The conditions noted are these: primary human endothelial cells (HUVEC). Summed up:
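Human umbilical vein endothelial cells, 24 h after chemical dosing; total protein measured by 0.1% sulforhodamine B staining after 10% TCA fixation, read at 560 nm. Bidirectional fitting against DMSO.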

Test [8] is described as follows: BSK_BE3C_SRB: Viability Assessment in the BioMAP Diversity Plus: BE3C Assay (AID 2283028).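 On AC50: fitted both ways so AC50 may mark signal gain or loss versus DMSO.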 The conditions noted are these: primary human bronchial epithelial cells. Summed up: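 Human bronchial epithelial primary cells in confluent culture, 24 h after chemical dosing; total protein by 0.1% SRB staining after 10% TCA fixation, read at 560 nm. Bidirectional fitting versus DMSO baseline.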

Read-out in test [9]: Thrombomodulin, THBD (gene 7056)
Briefly: BSK_3C_Thrombomodulin: BioMAP Diversity Plus: 3C Assay for Thrombomodulin Biomarker Activity (AID 2283029). The settings on record: primary human endothelial cells (HUVEC); actives raise or lower the signal. Summed up: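 Primary human umbilical vein endothelial cells (3C system) were exposed to chemical for 24 h, then thrombomodulin levels were measured by ELISA. Activity was fitted bidirectionally against the DMSO negative control as baseline.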

Read-out in test [10]: Urokinase-type plasminogen activator receptor (uPAR), PLAUR (gene 5329)
Briefly: BSK_4H_uPAR: BioMAP Diversity Plus: 4H Assay for Urokinase-type plasminogen activator receptor (uPAR) Biomarker Activity (AID 2283030). The conditions noted are these: primary human endothelial cells (HUVEC); actives raise or lower the signal. Summed up:
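Human umbilical vein endothelial cells in the 4H system, 24 h after chemical dosing. Cell-surface uPAR measured by ELISA, fitted in both directions versus DMSO; cytotoxicity checked by SRB total protein in parallel cultures.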

human Vitamin D Receptor (VDR), VDR (gene 7421), sequence (P11473 whole entry, looked up, the tested form may be a part): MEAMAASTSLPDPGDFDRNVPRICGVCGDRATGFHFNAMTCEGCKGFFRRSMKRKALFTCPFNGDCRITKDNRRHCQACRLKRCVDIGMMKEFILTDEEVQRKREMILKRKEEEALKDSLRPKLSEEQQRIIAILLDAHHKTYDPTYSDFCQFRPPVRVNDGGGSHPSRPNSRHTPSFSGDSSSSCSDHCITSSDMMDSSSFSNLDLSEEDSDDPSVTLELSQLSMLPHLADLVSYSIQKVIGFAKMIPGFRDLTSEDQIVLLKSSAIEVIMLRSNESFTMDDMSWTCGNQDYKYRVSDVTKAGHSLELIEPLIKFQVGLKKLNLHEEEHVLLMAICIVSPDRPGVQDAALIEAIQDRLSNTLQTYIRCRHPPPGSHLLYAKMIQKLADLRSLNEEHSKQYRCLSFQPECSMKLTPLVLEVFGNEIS

For `Cc1cc(O)ccc1Cl`, the outcome in test [1], in test [2], in test [3], in test [4], in test [5] and in [6] was inactive. Also, the result in test [7], in [8], in test [9] and in test [10] was inactive.

As a reminder, the AC50 is the concentration giving half of the maximal activity seen. As to `ClC(Cl)=C(c1ccc(Cl)cc1)c1ccc(Cl)cc1`, the AC50 in test [1] was 35 µM (active); in test [3] it was 29.2 µM (active); in [4], 25.2 µM (active); in test [5], 37.3 µM (active); in [6], 31.3 µM (active); in [7], 30.6 µM (active). Moreover, the AC50 in test [10] was 32.8 µM (active). Further, the result in [2], in test [8] and in test [9] was inactive.

As to `CN(C)c1nc(=O)n(C2CCCCC2)c(=O)n1C`, the result in test [1], in test [3], in test [4], in test [5], in [6] and in test [7] was inactive. Also, the outcome in test [8], in test [9] and in test [10] was inactive.

On to `Cc1cccc(C)c1N`, for which the result in test [1], in test [3], in test [4], in test [5], in [6] and in test [7] was inactive. Also, the result in [8], in test [9] and in [10] was inactive.

In the case of `N#Cc1ccc(N(CC(N)=O)CC(F)(F)F)cc1C(F)(F)F`, the result in [1], in test [3], in test [4], in test [5], in [6] and in test [7] was inactive. The outcome in test [8], in [9] and in [10] was inactive.

Turning to `O=C(NC(=O)c1c(F)cccc1F)Nc1cc(Cl)c(OC(F)(F)C(F)F)c(Cl)c1`, the result in test [1], in test [3], in test [4], in [6], in test [7] and in [8] was inactive. Besides, the result in [9] and in test [10] was inactive. In addition, in test [5], the AC50 is 39 µM (active).

`Nn1cnnc1`: the outcome in test [1], in test [3], in test [4], in test [5], in [6] and in test [7] was inactive. The result in [8], in test [9] and in test [10] was inactive.

In the case of `CCC(C)c1cc([N+](=O)[O-])cc([N+](=O)[O-])c1O` (stereo not given), the outcome in [1], in test [4], in test [8] and in test [9] was inactive. For the same compound, the AC50 was 10 µM (active) in test [3]; 9.8 µM (active) in [5]; 10.6 µM (active) in test [6]; 12.6 µM (active) in test [7]; 11.5 µM (active) in test [10].

Turning to `O=NN(c1ccccc1)c1ccccc1`, the result in test [1], in test [3], in [4], in test [5], in [6] and in test [7] was inactive. For the same compound, the outcome in test [8], in test [9] and in [10] was inactive.

Consider `O=C(O)C(F)(F)C(F)(F)C(F)(F)C(F)(F)C(F)(F)F`, for which the outcome in [1], in test [3], in test [4], in [5], in [6] and in [7] was inactive. Also, the result in test [8], in test [9] and in test [10] was inactive.

With `c1ccc(-c2ccccc2)cc1`, the result in test [1], in [3], in [4], in test [5], in test [6] and in test [7] was inactive. The outcome in test [8], in test [9] and in [10] was inactive.

For `CCCN(CCC)N=O`, the outcome in test [1], in test [3], in test [4], in [5], in [6] and in test [7] was inactive. The outcome in test [8], in [9] and in test [10] was inactive.

In the case of `Cc1ccc(O)c(C)c1`, the outcome in [1], in [3], in test [4], in test [5], in test [6] and in test [7] was inactive. In addition, the result in [8], in [9] and in test [10] was inactive.

Consider `C[C@]12CCC(=O)C=C1CC[C@@H]1[C@@H]2CC[C@]2(C)C(=O)CC[C@@H]12`, for which the result in test [1], in test [3], in [4], in [5], in test [6] and in test [7] was inactive. The outcome in test [8] and in test [9] was inactive.

Consider `CCCCCCCCOC(=O)c1ccccc1C(=O)OCCCCCCCC`, for which the result in test [1], in test [3], in test [4], in test [5], in [6] and in test [7] was inactive. Further, the outcome in [8] and in test [9] was inactive. Besides, in [10], the AC50 was 3.7 µM (active).

Take `CC(C)(c1ccccc1)c1ccc(O)cc1`: the AC50 is 39.1 µM (active) in test [1]; 30.2 µM (active) in test [3]; 37.5 µM (active) in [5]; 32.6 µM (active) in test [6]; 30.5 µM (active) in test [7]; 32.3 µM (active) in test [8]. Besides, the AC50 in test [10] is 32 µM (active). The result in test [2], in [4] and in [9] was inactive.

Consider `CCCCCCOC(=O)c1ccccc1C(=O)OCCCCCC`, for which the result in test [1], in test [4], in test [5], in [7], in test [8] and in [9] was inactive. Moreover, in [10], the result was inactive. The AC50 in [3] was 15.1 µM (active); in [6] it was 29.3 µM (active).
